Among the data in the supplement of paper PMC6555819 are PBM binding z-score values, retold here.

Common to all, as to assay: PBM binding z-score (relative to random genomic background probes); higher = stronger binding; sequences stand for … in GC…GCGATTGACAGCGTAGAATGAAGG
Assay [1] concerns RARb homodimer (NR concentration 270 nM). The method in brief: (§1)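 On custom Agilent 4×180K arrays, double-stranded probes with 34-nt variable regions carried direct-repeat seeds, single-nucleotide variants, half-site ablations or random human genomic background. Ligand-free nuclear receptor dimers were applied for 1 h, and binding was read with antibodies against each partner (one per run). Binding z-scores come from regression-normalized fluorescence, with the random background probes as reference.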

Assay [2] deals with RARg:RXRa (NR concentration 270 nM, RXRa partner concentration 90 nM). The method in brief: as §1
Assay [3] relates to RARg homodimer (NR concentration 270 nM). The essentials:
as §1

The subject of assay [4] is RXRa DBDmut IVT, anti-RXR (DBD mutation: RXRa K156A/R161A, NR concentration 90 nM). The essentials: as §1
The test system of assay [5] is RXRa homodimer (NR concentration 180 nM). The method in brief: as §1
The test system of assay [6] is THRa:RXRa (NR concentration 90 nM, RXRa partner concentration 90 nM). The essentials:
as §1

For assay [7], the system named is THRa homodimer (NR concentration 90 nM). The method in brief: as §1
For assay [8], the system named is VDR homodimer (NR concentration 270 nM). The method in brief:
as §1

In the case of TCGAGTAGGTTAGTTGGGGCATTCAGCCAACATA, the PBM binding z-score is 0.525 in assay [1]; -0.065 in assay [2]; -0.0945 in assay [3]; 0.0825 in assay [4]; -0.226 in assay [5]; 1.01 in assay [6]. For the same sequence, the PBM binding z-score in assay [7] is -0.251; in assay [8], -0.0385.
As for GCAGACAGGTGCAACGCAGGTAACTCAGGGTGGC, the PBM binding z-score in assay [1] is -0.431; in assay [2], -0.314; in assay [3], -0.365; in assay [4], 0.123; in assay [5], 0.00957; in assay [6], 2.13. Besides, the PBM binding z-score was -0.805 in assay [7] and -0.15 in assay [8].
For CCTGGCAGGCCAATCTGGGTCACTCAAGGCTTGA, the PBM binding z-score in assay [1] was 2.28; in assay [2], 1.11; in assay [3], 1.5; in assay [4], -0.376; in assay [5], 0.545; in assay [6], 3.8. For the same sequence, the PBM binding z-score is 0.481 in assay [7] and -0.15 in assay [8].
On to CTACCAAGGTGAACAAGGTCGTTGAGTACTATTC, for which the PBM binding z-score in assay [1] came out at 2.27; in assay [2], 1.92; in assay [3] it was 1.43; in assay [4] it was 1.64; in assay [5], 2.39; in assay [6], 3.28. Also, the PBM binding z-score in assay [7] worked out at 1.83; in assay [8], 3.27.
For CCTTACGGGTCGCTCCAGGTTATAGCATCGGAGT, the PBM binding z-score in assay [1] worked out at 1.07; in assay [2] it was 0.907; in assay [3], 1.08; in assay [4], 0.0194; in assay [5], 1.14; in assay [6] it was 4.18. For the same sequence, the figures for the PBM binding z-score in assay [7] and in assay [8] were 0.109 and 0.177, respectively.
For AGAACGAGGGCACGATGAGTTGATAGCAGAGTAG, the PBM binding z-score was 1.22 in assay [1]; 2.18 in assay [2]; 2.42 in assay [3]; 1.77 in assay [4]; 1.57 in assay [5]; 2.03 in assay [6]. For the same sequence, the PBM binding z-score in assay [7] was found to be 0.236; in assay [8], 1.66.
With ATATGTAGGTTAGCTGGGCTCATTCAGACTAGGC, the PBM binding z-score in assay [1] is 0.13; in assay [2], 0.263; in assay [3], 0.55; in assay [4], -0.108; in assay [5], 0.38; in assay [6], 0.702. The results for the PBM binding z-score in assay [7] and in assay [8] were -0.522 and -0.144, respectively.
